Laboratory results taken from PubChem BioAssay AID602342 (Broad Institute, 2012).
Among all 340,000 compounds or so, about 1,000 (0.29%) were called active. This excerpt belongs to a sample that is enriched for actives. Unmarked numbers belong to inactive results.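 How the source made its calls: active means mean replicate activation score at least 90 and every replicate individually at or above 90; inconclusive means only one of the two criteria met; inactive means neither criterion met.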

Assay: compounds raising miR-122 luciferase sensor output – cell-based, single point, plate reader, miR-122 inhibitor project, primary screen (AID 602342);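 further: higher luciferase means less miR-122 activity so hits act as miR-122 inhibitors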
Conditions: Huh7 miR-122 Renilla luciferase sensor, 48 h, hits give high values, neutral wells = 0, positive control = 100

COc1ccc(C(=O)N2C[C@@H]3[C@H](c4ccccc42)[C@H](CO)N3Cc2ccc3c(c2)OCO3)cc1
activation (reporter increase) (at 16.7 µM unless noted): 247% (active)

COc1cccc(CN2[C@H](CO)[C@@H]3c4ccccc4N(C(=O)c4ccncc4)C[C@@H]32)c1
activation (reporter increase) (at 16.7 µM unless noted): 46.9%

COc1ccccc1NC(=O)N1C[C@H]2[C@@H](c3ccccc31)[C@H](CO)N2Cc1ccc2c(c1)OCO2
activation (reporter increase) (at 16.7 µM unless noted): 28.6%

O=C(c1ccncc1)N1C[C@H]2[C@@H](c3ccccc31)[C@H](CO)N2C(=O)c1ccccn1
activation (reporter increase) (at 16.7 µM unless noted): -28.6%

C/C=C/c1ccc([C@H]2[C@@H](CO)N(S(C)(=O)=O)[C@@H]2CN(C)C(=O)CC)cc1
activation (reporter increase) (at 16.7 µM unless noted): 6.25%

CN1C(=O)c2cc(NS(=O)(=O)c3ccc(Cl)cc3)ccc2OC[C@@H]2O[C@H](CC(=O)O)CC[C@@H]21
activation (reporter increase) (at 16.7 µM unless noted): 5.56%

O=C(Nc1ccc2c(c1)[C@H]1C[C@@H](CC(=O)N3CCc4ccccc4C3)O[C@H](CO)[C@H]1O2)Nc1ccccc1F
activation (reporter increase) (at 16.7 µM unless noted): -7.95%

CO[C@@H]1CN(C)C(=O)c2ccc(NS(=O)(=O)c3ccc(Cl)cc3)cc2OC[C@@H](C)N(C)C[C@H]1C
activation (reporter increase) (at 16.7 µM unless noted): -8.17%

COC(=O)c1ccc(C(=O)Nc2cc(Cl)ccc2Cl)cc1NC(=O)c1ccccc1C
activation (reporter increase) (at 16.7 µM unless noted): -1.04% [at 12.5 µM]

C=CCNC(=O)c1ccccc1NC(=O)c1ccc(Cl)c(S(=O)(=O)Nc2cccc(C)c2C)c1
activation (reporter increase) (at 16.7 µM unless noted): 155% [at 12.5 µM] (active)

Cc1ccc(C(=O)Nc2ccccc2C(=O)NC2CCCCC2)cc1S(=O)(=O)N1CCOCC1
activation (reporter increase) (at 16.7 µM unless noted): -2.85% [at 12.5 µM]

CCC(=O)N(C)C[C@@H]1Oc2ncc(C#C[C@H](C)O)cc2C(=O)N([C@@H](C)CO)C[C@@H]1C
activation (reporter increase) (at 16.7 µM unless noted): 1.39%

Cc1ccccc1S(=O)(=O)N1C[C@H](O)COC[C@H]2O[C@H](CC(=O)N3CCCCC3)CC[C@@H]21
activation (reporter increase) (at 16.7 µM unless noted): 8.99%

COc1ccc(CNS(=O)(=O)c2ccc(-c3cnc(C4CC4)o3)cc2)cc1
activation (reporter increase) (at 16.7 µM unless noted): -3.38% [at 12.5 µM]

Cc1cccc(CNS(=O)(=O)c2ccc(-c3cnc(C4CC4)o3)cc2)c1
activation (reporter increase) (at 16.7 µM unless noted): 3.02% [at 12.5 µM]

Cc1cccc(NS(=O)(=O)c2ccc(-c3cnc(C4CC4)o3)cc2)c1
activation (reporter increase) (at 16.7 µM unless noted): 186% [at 12.5 µM] (active)

C[C@@H]1CN([C@H](C)CO)C(=O)c2cccc(NS(=O)(=O)c3ccc(F)cc3)c2O[C@H]1CN(C)Cc1ccc(Oc2ccccc2)cc1
activation (reporter increase) (at 16.7 µM unless noted): 3.49%

O=C(NC1CCCC1)[C@H]1[C@H](CO)[C@H]2Cn3c(ccc(-c4ccccc4)c3=O)[C@H]2N1CCc1ccccc1
activation (reporter increase) (at 16.7 µM unless noted): -0.306%

C[C@H](CO)N1C[C@H](C)[C@H](CN(C)C(=O)Nc2ccccc2C(F)(F)F)OCc2cn(nn2)CCCC1=O
activation (reporter increase) (at 16.7 µM unless noted): -4.03%

N=c1n(Cc2ccc(Cl)cc2)c2ccccc2n1CC(O)c1ccco1 (stereo not drawn)
activation (reporter increase) (at 16.7 µM unless noted): 262% [at 12.5 µM] (active)

Cn1c(=N)n(CC(O)c2cccs2)c2ccccc21 (stereo not drawn)
activation (reporter increase) (at 16.7 µM unless noted): -2.61% [at 12.5 µM]

C[C@H](CO)N1C[C@H](C)[C@@H](CN(C)C(=O)Nc2ccc3c(c2)OCO3)OCCCC[C@H](C)Oc2ccc(NC(=O)Nc3ccc(F)cc3)cc2C1=O
activation (reporter increase) (at 16.7 µM unless noted): -4.3%

Cc1noc(C)c1S(=O)(=O)N(C)C[C@@H]1OCCCC[C@H](C)Oc2ccc(NC(=O)Nc3ccc4c(c3)OCO4)cc2C(=O)N([C@H](C)CO)C[C@H]1C
activation (reporter increase) (at 16.7 µM unless noted): -8.18%

O=C(Nc1ccccc1)[C@@H]1[C@@H](CO)[C@@H]2Cn3c(cccc3=O)[C@@H]2N1C(=O)C1CC1
activation (reporter increase) (at 16.7 µM unless noted): -0.104%

C[C@@H]1CN([C@H](C)CO)C(=O)c2cc(NC(=O)c3ccccc3)ccc2O[C@@H](C)CCCCO[C@H]1CN(C)C(=O)c1ccncc1
activation (reporter increase) (at 16.7 µM unless noted): -8.54%

C[C@H](CO)N1C[C@H](C)[C@@H](CN(C)S(=O)(=O)c2ccc(F)cc2)Oc2ccc(NC(=O)CCC(F)(F)F)cc2C1=O
activation (reporter increase) (at 12.5 µM): 1.48% | activation (reporter increase) (at 16.7 µM): -2.79%

Cc1ccc(S(=O)(=O)Nc2ccc3c(c2)CC(=O)N([C@@H](C)CO)C[C@H](C)[C@H](CN(C)Cc2ccc(C(=O)Nc4ccccc4N)cc2)O3)cc1
activation (reporter increase) (at 16.7 µM unless noted): 252% (active)

C[C@H]1CN([C@@H](C)CO)C(=O)Cc2cc(NS(=O)(=O)c3ccccc3)ccc2O[C@H]1CN(C)Cc1ccc(C(=O)Nc2ccccc2N)cc1
activation (reporter increase) (at 16.7 µM unless noted): 71.5%

Cc1ccc(S(=O)(=O)N(C)C[C@H]2Oc3ccc(NC(=O)CCC(F)(F)F)cc3C(=O)N([C@@H](C)CO)C[C@H]2C)cc1
activation (reporter increase) (at 16.7 µM unless noted): 99.9% (active)

COc1ccc(S(=O)(=O)N(C)C[C@@H]2Oc3ccc(NC(=O)CCC(F)(F)F)cc3C(=O)N([C@@H](C)CO)C[C@H]2C)cc1
activation (reporter increase) (at 16.7 µM unless noted): -0.455%

C[C@H]1CN([C@@H](C)CO)C(=O)Cc2cc(NS(=O)(=O)c3ccccc3)ccc2O[C@@H]1CN(C)Cc1ccc(C(=O)Nc2ccccc2N)cc1
activation (reporter increase) (at 16.7 µM unless noted): -6.43%

COCC(=O)Nc1ccc2c(c1)C(=O)N(C)[C@H]1CC[C@H](CC(=O)Nc3ccccc3)O[C@H]1CO2
activation (reporter increase) (at 16.7 µM unless noted): 1.21%

NCC[C@@H]1CC[C@@H](NC(=O)C2CCCC2)[C@H](CO)O1
activation (reporter increase) (at 16.7 µM unless noted): -3.47%

CC(C)C#Cc1ccc([C@@H]2[C@@H](CO)N3CCCCN(C(=O)c4ccc5c(c4)OCO5)C[C@H]23)cc1
activation (reporter increase) (at 16.7 µM unless noted): -24%

Cc1c(-c2ccccc2)cn2c1-c1ccc(C)n1CC2
activation (reporter increase) (at 16.7 µM unless noted): 248% [at 12.5 µM] (active)

C[C@H]1CCCCO[C@H](CN(C)S(=O)(=O)c2cn(C)cn2)[C@@H](C)CN([C@@H](C)CO)C(=O)c2cc(NC(=O)C3CCCCC3)ccc2O1
activation (reporter increase) (at 16.7 µM unless noted): 1.57%

CCCNC(=O)N(C)C[C@@H]1Oc2ncc(C#CC(C)C)cc2C(=O)N([C@H](C)CO)C[C@H]1C
activation (reporter increase) (at 16.7 µM unless noted): -5.52%

CN1c2ccc(-c3ccccc3)cc2[C@H]2[C@H](CCN2C(=O)c2ccc3c(c2)OCO3)[C@H]1CO
activation (reporter increase) (at 16.7 µM unless noted): 72.9%

O=C(COc1ccc(Cl)cc1)Nc1ccc2c(c1)OCO2
activation (reporter increase) (at 16.7 µM unless noted): -4.55% [at 12.5 µM]

CC(C)CNS(=O)(=O)c1ccc(OCC(=O)Nc2ccc3c(c2)OCO3)c(Cl)c1
activation (reporter increase) (at 16.7 µM unless noted): 303% [at 12.5 µM] (active)

CC(C)CNS(=O)(=O)c1ccc(C(=O)Nc2ccc3c(c2)OCO3)cc1
activation (reporter increase) (at 16.7 µM unless noted): 39.9% [at 12.5 µM]

C[C@H](CO)N1C[C@H](C)[C@H](CN(C)S(C)(=O)=O)Oc2ncc(C3=CCCCC3)cc2C1=O
activation (reporter increase) (at 16.7 µM unless noted): 2.67%

COCCn1c(C)cc(C(=O)CSc2nc3ccccc3c(=O)n2C(C)COC)c1C (stereo not drawn)
activation (reporter increase) (at 16.7 µM unless noted): -1.04% [at 12.5 µM]

COc1ccc(OC)c(S(=O)(=O)Nc2cccc(-c3ccc4nncn4n3)c2)c1
activation (reporter increase) (at 16.7 µM unless noted): 333% [at 12.5 µM] (active)

C[C@@H]1CCCCO[C@H](CN(C)C(=O)c2ccccc2)[C@H](C)CN([C@H](C)CO)C(=O)c2cc(N(C)C)ccc2O1
activation (reporter increase) (at 16.7 µM unless noted): -6.07%

Cc1ccc(NS(=O)(=O)c2ccc(C(C)(C)C)cc2)cn1
activation (reporter increase) (at 16.7 µM unless noted): 23.7% [at 12.5 µM]

COc1ccc(OC)c(S(=O)(=O)Nc2c(C)nn(C)c2C)c1
activation (reporter increase) (at 16.7 µM unless noted): 21.9% [at 12.5 µM]

CCC(=O)N1[C@@H](CO)[C@@H]2c3ccccc3N(C(=O)c3ccccc3F)C[C@@H]21
activation (reporter increase) (at 16.7 µM unless noted): -12.6%

C[C@@H]1CN([C@H](C)CO)C(=O)Cc2cc(NS(=O)(=O)c3ccc(F)cc3)ccc2O[C@H]1CN(C)C
activation (reporter increase) (at 16.7 µM unless noted): 4.8%

CNC(=O)C[C@@H]1CC[C@H]2[C@H](COc3ccc(NC(=O)c4cccc(OC)c4)cc3C(=O)N2C)O1
activation (reporter increase) (at 16.7 µM unless noted): -50%

CC(C)c1cc(C(=O)O)n[nH]1
activation (reporter increase) (at 16.7 µM unless noted): 143% [at 12.5 µM] (active)

COCCn1c(SCC(=O)c2[nH]c(C)c(C(C)=O)c2C)nc2ccccc2c1=O
activation (reporter increase) (at 16.7 µM unless noted): 272% [at 12.5 µM] (active)

CC(C)c1cc(C(=O)O)on1
activation (reporter increase) (at 16.7 µM unless noted): 8.11% [at 12.5 µM]

O=C(C[C@@H]1C[C@@H]2c3cc(NC(=O)c4ccc5c(c4)OCO5)ccc3O[C@@H]2[C@@H](CO)O1)NCC1CC1
activation (reporter increase) (at 16.7 µM unless noted): -4.14%

CO[C@H]1CN(C)C(=O)c2ccc(NC(=O)Cc3ccccc3)cc2OC[C@@H](C)N(C(C)=O)C[C@H]1C
activation (reporter increase) (at 16.7 µM unless noted): -19.6%

O=C(c1ccccc1F)N1C[C@H]2[C@@H](c3ccccc31)[C@@H](CO)N2C(=O)c1ccc(F)cc1
activation (reporter increase) (at 16.7 µM unless noted): 471% (active)

Cc1ccc(S(=O)(=O)Nc2ccc3ncccc3c2)cc1
activation (reporter increase) (at 16.7 µM unless noted): 146% [at 12.5 µM] (active)

CC(=O)N1[C@H](CO)[C@H]2c3ccccc3N(C(=O)c3ccc(F)cc3)C[C@H]21
activation (reporter increase) (at 16.7 µM unless noted): -19.2%

COCCn1c(SCC(=O)Nc2ccc3c(c2)CCC3)nc2ccccc2c1=O
activation (reporter increase) (at 16.7 µM unless noted): 1.43% [at 12.5 µM]

CCOc1ccc(C(=O)Nc2cccc(-c3ccc4nncn4n3)c2)cc1
activation (reporter increase) (at 16.7 µM unless noted): -5.49% [at 12.5 µM]

CN1C[C@H]2[C@@H](c3ccccc31)[C@@H](CO)N2Cc1ccccc1
activation (reporter increase) (at 16.7 µM unless noted): 2.82%

CC(C)NC(=O)N(C)C[C@H]1Oc2ncc(C#CC3CCCCC3)cc2C(=O)N([C@H](C)CO)C[C@@H]1C
activation (reporter increase) (at 16.7 µM unless noted): -2.95%

COc1ccc(NC(=O)N(C)C[C@@H]2Oc3ccc(NC(=O)Cc4cn(C)c5ccccc45)cc3CC(=O)N([C@@H](C)CO)C[C@H]2C)cc1
activation (reporter increase) (at 16.7 µM unless noted): -1.9%

CCC(=O)N(C)C[C@H]1Oc2cc(-c3ccc(C)cc3)ccc2S(=O)(=O)N([C@@H](C)CO)C[C@H]1C
activation (reporter increase) (at 16.7 µM unless noted): -15.3%

CO[C@H]1CN(C)C(=O)c2cc(NS(=O)(=O)c3ccccc3)ccc2OC[C@H](C)N(C)C[C@@H]1C
activation (reporter increase) (at 16.7 µM unless noted): 0.654%

CC(C)NC(=O)Nc1ccc2c(c1)C(=O)N([C@H](C)CO)C[C@@H](C)[C@H](CN(C)S(C)(=O)=O)O2
activation (reporter increase) (at 16.7 µM unless noted): 3.33%

O=S(=O)(Nc1ccc(Oc2ncccn2)c(Cl)c1)c1ccc(F)cc1
activation (reporter increase) (at 16.7 µM unless noted): 8.55% [at 12.5 µM]
